GLA spleen mod: inhibits or activates alpha-galactosidase in human spleen homogenate; P06280; human spleen homogenate, 4MU-alpha-Gal fluorescence, 40 min; Potency, µM (doses to about 80 µM), hits mostly inhibitors; 0.008% of 240,000 active; AID 2107
Target sequence (P06280 32-429 limits assumed): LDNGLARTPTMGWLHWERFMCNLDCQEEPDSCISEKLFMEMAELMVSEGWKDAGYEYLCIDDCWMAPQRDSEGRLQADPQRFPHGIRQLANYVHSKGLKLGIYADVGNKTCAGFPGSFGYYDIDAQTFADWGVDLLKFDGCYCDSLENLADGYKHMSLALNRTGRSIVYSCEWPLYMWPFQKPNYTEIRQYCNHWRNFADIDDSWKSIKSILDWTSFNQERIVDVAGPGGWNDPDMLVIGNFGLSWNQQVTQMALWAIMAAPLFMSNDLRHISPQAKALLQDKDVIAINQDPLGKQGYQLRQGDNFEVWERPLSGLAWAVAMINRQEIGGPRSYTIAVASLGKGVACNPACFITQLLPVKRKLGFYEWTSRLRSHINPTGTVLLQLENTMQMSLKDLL
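qHTS titration in buffer at pH 5.0. Alpha-galactosidase activity in spleen homogenate was measured via 4-methylumbelliferone release from 1 mM fluorogenic substrate after 40 min at 37C and a pH 10 stop. AC50 came from Hill fits of control-normalized data.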
HTT ATP protect: Huntington cell model cytoprotection by ATP luminescence; PC12 HTT-Q103 induced, cytoprotection, ATP luminescence, 40 h; Potency, µM (doses to about 56.4 µM), most hits filed as activators; 0.14% of 230,000 active; also: nearly all actives have a fitted effect of over 45% in size
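Huntington model: PC12 line, ecdysone-inducible HTTQ103 exon1–GFP, tebufenozide 100 nM. Test articles in a dose series. Endpoint luminescence from cellular ATP.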
ERK EGF block: inhibitors of EGF-stimulated ERK signaling pathway | HEK293-V1b, EGF-stimulated phospho-ERK AlphaScreen | Potency, µM (titrated, usually from 11.5 µM), most hits filed as inhibitors | 0.41% of 130,000 active; also: nearly all actives have a fitted effect of over 55% in size
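In this qHTS, HEK293 cells with stable type-1 vasopressin (V1b) receptor were exposed to compound at 37C for 30 min, stimulated 5 min with EGF at 25 nM, lysed, and probed for phospho-ERK by AlphaScreen.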
GLA inh pH 4.5: inhibitors of human alpha-galactosidase A at pH 4.5; P06280; purified enzyme, 4-MU-alpha-Gal fluorescence, pH 4.5; activity change, negative = inhibition, % at 105 µM; 230,000 tested, under 10 active
HttQ103 aggreg: mutant huntingtin aggregation inhibition; AID 1688; Potency, µM (highest dose often 46.1 µM), most hits filed as inhibitors; PC12 HttQ103-GFP aggregates, Acumen cytometry, 40 h; 1.1% of 220,000 active; also: nearly all actives have a fitted effect of over 60% in size
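Steps: seed 1500 PC12 HTTQ103-GFP cells/well; add tebufenozide, 100 nM final; add compound titration; add ATPLite reagent; quantify GFP aggregates by laser scanning cytometry.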
Of the large screens only hits and unclear results are named; the others gave an inactive call. Rows were chosen to be rich in hits. Some 1.2% of all compounds tested hit in one or more screens of this group. Calls follow the shape of the dose curve; as a rule, active = well fitted curve in the direction sought with a large enough effect; inconclusive = small, poorly fitted or top-dose-only effect, or another doubt; inactive = no such curve, though single readings can be large; an effect the other way counts as inactive or inconclusive.

O=C(O)c1cc(N=Nc2ccc(-c3ccc(N=Nc4ccc(O)c(C(=O)O)c4)cc3)cc2)ccc1O	none (no result: HTT ATP protect, ERK EGF block, GLA inh pH 4.5, HttQ103 aggreg)
Cc1cc(C)c(S(=O)(=O)NCc2ccncc2)c(C)c1	HttQ103 aggreg 6.3µM (no result: ERK EGF block)
O=C(Nc1ccc(-c2cn3ccccc3n2)cc1)c1ccco1	none (no result: HTT ATP protect)
CCN(CC)c1ccc(N=Cc2ccc([N+](=O)[O-])o2)cc1	ERK EGF block inconclusive, HttQ103 aggreg 14µM
Cn1cccc1C(=O)N1CCC[C@@]2(CCN(Cc3cc(C(F)(F)F)cc(C(F)(F)F)c3)C2)C1	none (no result: GLA inh pH 4.5, HttQ103 aggreg)
CCOC(=O)C1=C(C)NC(=O)NC1c1cc2c(cc1Br)OCO2 (centres undefined)	none
Clc1cccc(Nc2ncnc3c2cnn3-c2ccccc2)c1	HttQ103 aggreg 22µM (no result: ERK EGF block)
Cc1ccc(C(=O)C(C)N(C(=O)c2ccc(Cl)cc2Cl)N2C(=O)CCCC2=O)cc1 (centres undefined)	HttQ103 aggreg 11µM
OCC1OC([S-])[C@H](O)C(O)C1O.[Au+] (some centres undefined)	none
Oc1nc(Nc2cccc(Cl)c2)sc1/C=C1\C=Nc2ccccc21	HttQ103 aggreg 8.9µM (no result: ERK EGF block)
O=S(=O)(Nc1nc2ccccc2nc1N1CCc2ccccc2C1)c1ccc(Br)cc1	HttQ103 aggreg 7.1µM
COc1cccc(/C=N/NC(=O)CN2CC(c3ccccc3)CC2=O)c1O (centres undefined)	HttQ103 aggreg 3.5µM (no result: HTT ATP protect)
CC1CCCN(C2=C(NS(=O)(=O)c3ccc(Cl)cc3)C(=O)c3ccccc3C2=O)C1 (centres undefined)	ERK EGF block 10µM
COc1ccc(NS(=O)(=O)c2ccc(OC)c3ccccc23)cn1	HttQ103 aggreg 18µM (no result: ERK EGF block)
Cn1c(=O)c(CCc2ccccc2)nc2cnc(N3CCNCC3)nc21	none (no result: GLA inh pH 4.5, HttQ103 aggreg)
O=C1c2ccccc2-c2onc3ccc(N4CCCC4)c1c23	ERK EGF block inconclusive
COc1ccc(Oc2ncc3ncc(=O)n(Cc4cccc(OC)c4)c3n2)cc1	none (no result: GLA inh pH 4.5, HttQ103 aggreg)
Cc1noc(C)c1COC(=O)[C@H](C)NS(=O)(=O)c1ccc(Cl)c(Cl)c1	none (no result: ERK EGF block)
COc1ccc(-c2cc(C(F)F)nn2-c2ccc(S(N)(=O)=O)cc2)cc1F	HTT ATP protect 8.9µM
N=c1c2c(n(Cc3ccc(Cl)cc3)c3c1CCC3)CCC2	HttQ103 aggreg inconclusive (no result: ERK EGF block)
Oc1c(C(Nc2ccccn2)c2ccccn2)ccc2cccnc12 (centres undefined)	HttQ103 aggreg 2.8µM (no result: ERK EGF block)
Cc1ccccc1N=C/C=C1/C=C(c2ccccc2)OC(C)(C)O1	none
CCN1/C(=C/c2ccc3cc(C)ccc3[n+]2CC)Sc2cc(C)ccc21	ERK EGF block inconclusive, HttQ103 aggreg 1µM
CC(=O)c1c(O)cc(C)n(Nc2nc(C)cc(C)n2)c1=O	HttQ103 aggreg 1.3µM (no result: ERK EGF block)
Cc1ccc(N(C(=O)CNC(=O)c2ccco2)C(C(=O)NC2CCCC2)c2cccnc2)cc1C (centres undefined)	none (no result: ERK EGF block)
O=C(CCl)Nc1cc(SCC(O)CO)cc([N+](=O)[O-])c1 (centres undefined)	HttQ103 aggreg 2.8µM
CCCCN1/C(=C/c2ccc3ccccc3[n+]2CC)Sc2ccccc21	ERK EGF block inconclusive, HttQ103 aggreg 2.51µM
COC(=O)C[C@H]1c2ccccc2C2=C(C[C@@H](C)[C@H]3C(=O)N(c4ccccc4)C(=O)[C@@H]23)N1C(=O)OC	none (no result: ERK EGF block, HttQ103 aggreg)
O=C(O)CCCCCCCCCCP(=O)(c1ccccc1)c1ccccc1	none
N#Cc1c(N(CC(=O)O)CC(=O)O)sc(C(=O)O)c1CC(=O)O	none (no result: GLA spleen mod, ERK EGF block, GLA inh pH 4.5)
CN=C1C=CC(=C(c2ccc(N(C)C)cc2)c2ccc(N(C)C)cc2)C=C1	HttQ103 aggreg 8.9µM (no result: GLA spleen mod, ERK EGF block, GLA inh pH 4.5)
C=C1C(=O)O[C@@H]2[C@H]3O[C@]3(C)CCC=C(C)CC[C@@H]12	none (no result: HttQ103 aggreg)
